The results in this text go back to PubChem BioAssay (Tox21).

A number with no mark means an inactive call. Records with an inconclusive call do not appear. Activity calls are given as the source filed them. Unless noted, the call rests on the fitted dose curve.

For assay [1], the target named is Aromatase (Homo sapiens) (UniProt P11511). Description: qHTS assay to identify aromatase inhibitors (AID 743083; active means well fitted curve in the direction sought with a large enough effect in the repeat runs; an effect the other way counts as inactive or inconclusive; further: nearly all actives have a fitted effect of over 55% in size; further: potency means the concentration at half of the fitted maximal effect).
Assay [2] in a line: qHTS assay to identify small molecule antagonists of the estrogen related receptor (ERR) signaling pathway - cell viability counter screen (AID 1224818; active means well fitted curve in the direction sought with a large enough effect in the repeat runs; an effect the other way counts as inactive or inconclusive;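 further: viability measured after 17.5 h of compound exposure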). Put shortly:
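In the same ERR cell assay, compound-treated wells (17.5 h, 37 C) were multiplexed with a fluorogenic viability reagent, CellTiter-Fluor, read after 30 min to flag cytotoxic substances.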
Background: Quantitative high-throughput screening tests each substance at several concentrations.

Assay [3] can be described thus: qHTS assay to identify small molecule antagonists of the estrogen related receptor (ERR) signaling pathway (AID 1224819; active means well fitted curve in the direction sought with a large enough effect in the repeat runs; an effect the other way counts as inactive or inconclusive; further: nearly all actives have a fitted effect of over 50% in size; further: potency means the concentration at half of the fitted maximal effect;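 on activity change, negative = inhibition: luminescence from an ERR-driven luciferase reporter measured with One-Glo reagent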). The method in brief:
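qHTS in ERR cells, 2,000/well, 1536 format. Cpd (DMSO) added after 6 h settle, 18 h 37 C. One-Glo luminescence, 30 min RT.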

Assay [4] can be described thus: qHTS assay to identify small molecule agonists of the estrogen related receptor (ERR) signaling pathway (AID 1224820; active means well fitted curve in the direction sought with a large enough effect in the repeat runs; an effect the other way counts as inactive or inconclusive). The method in brief:
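Cells: ERR line from NTP, 2,000/well. Pre-incubation 6 h, 37 C/5% CO2. Compound (DMSO) pin transfer, 18 h 37 C. One-Glo, 30 min RT, luminescence.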

Assay [5] has as its system estrogen-related receptor alpha (ERRalpha) with PGC-1alpha coactivator, human. Briefly: qHTS assay to identify small molecule antagonists of the estrogen related receptor signaling pathway with the pleiotropic PPARgamma coactivator (PGC) (AID 1224821). Further: nearly all actives have a fitted effect of over 50% in size. Further: potency means the concentration at half of the fitted maximal effect.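 On activity change, negative = inhibition: lower luminescence signal means antagonism of PGC/ERR signalling.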 Put shortly:
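Luminescent read-out (One-Glo, 30 min at room temperature) following 18 h treatment of PGC/ERR cells at 37 C with compounds delivered in DMSO. Cells had settled 6 h at 37 C/5% CO2 before dosing.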

The nature of assay [6]: qHTS assay to identify small molecule antagonists of the estrogen related receptor signaling pathway with the pleiotropic PPARgamma coactivator (PGC) cell viability counter screen (AID 1224822; active means well fitted curve in the direction sought with a large enough effect in the repeat runs; an effect the other way counts as inactive or inconclusive). Put shortly: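 Compounds in DMSO, with positive and negative controls, were applied to PGC/ERR cells (2,000/well) and left 17.5 h at 37 C before CellTiter-Fluor detection.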
Assay [7] is described as follows: qHTS assay to identify small molecule agonists of the estrogen related receptor signaling pathway with the pleiotropic PPARgamma coactivator (PGC) (AID 1224823; active means well fitted curve in the direction sought with a large enough effect in the repeat runs; an effect the other way counts as inactive or inconclusive). The method in brief: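 Steps: plate PGC/ERR cells at 2,000 cells/well; incubate 6 h, 37 C/5% CO2; pin-transfer compounds (DMSO); incubate 18 h, 37 C; add One-Glo; 30 min RT; read luminescence.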
The nature of assay [8]: qHTS assay to identify small molecule agonists of the estrogen related receptor (ERR) signaling pathway from Tox21 library (AID 1224849). Further: nearly all actives have a fitted effect of over 15% in size. The conditions noted are these: ERR reporter cell line, ONE-Glo luciferase, 18 h; at 92.4 µM (top of the series) unless noted. Put shortly:
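Six hours post-seeding at 37 C/5% CO2, ERR cells receive DMSO-solubilised compounds; after 18 h at 37 C, ONE-Glo reagent is applied and luminescence recorded.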

Assay [9] is described as follows: qHTS assay to identify small molecule HDAC inhibitors (AID 1259364; active means well fitted curve in the direction sought with a large enough effect in the repeat runs; an effect the other way counts as inactive or inconclusive;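 further: wild-type HCT-116 cells with endogenous class I/II HDAC activity; top concentration of the series differs between compounds; nearly all actives have a fitted effect of over 45% in size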). The method in brief:
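Relative class I and II HDAC activity is taken from the luminogenic signal in HCT-116 cells, with compound exposure 2 hr and reagent development 30 min at room temperature.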

The nature of assay [10]: qHTS assay to identify small molecule agonists of the sonic hedgehog signaling (Shh) pathway (AID 1259368).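 Further: NIH/3T3-derived 3T3Gli1-Luc cells carrying a stable Gli1-driven firefly luciferase reporter; nearly all actives have a fitted effect of over 15% in size.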 The method in brief: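 Mouse fibroblast (NIH/3T3) reporter cells with stably integrated Gli1-Luc were treated 24 hr with compound; firefly luciferase luminescence served as the read-out.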
The nature of assay [11]: Caspase-3/7 induction in HepG2 cells by small molecules, qHTS assay (AID 1346978; active means well fitted curve in the direction sought with a large enough effect in the repeat runs; an effect the other way counts as inactive or inconclusive; further: nearly all actives have a fitted effect of over 15% in size). The method in brief:
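Wild-type HepG2 cells, 2,000/well, settled 5 hr at 37 C and 5% CO2, then compound-treated for 17 hr; caspase-3/7 activity read by luminescent Caspase-Glo 3/7 after 30 min at room temperature.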

Assay [12] in a line: Caspase-3/7 induction in CHO-K1 cells by small molecules, qHTS assay (AID 1346980; active means well fitted curve in the direction sought with a large enough effect in the repeat runs; an effect the other way counts as inactive or inconclusive; further: nearly all actives have a fitted effect of over 15% in size). The method in brief:
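Wild-type CHO-K1 cells exposed to compounds for 17hr at 37 C, 5% CO2. Caspase-3/7 activity then measured by Caspase-Glo 3/7 luminescence after 30min at room temperature.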

Assay [13] deals with Acetylcholinesterase (Homo sapiens) (UniProt P22303). Description: Acetylcholinesterase (AChE) small molecule antagonists: colormetric cell-based qHTS assay (AID 1347395). Further: nearly all actives have a fitted effect of over 30% in size. Further: potency means the concentration at half of the fitted maximal effect. The method in brief: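 Colorimetric read-out: DTNB detects thiocholine released when cellular AChE in SH-SY5Y cells hydrolyses acetylthiocholine. Cells attached overnight, received compound for 30 min at 37 C, then substrate mix for 90 min at 37 C.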

Assay [14] has the same target. Description: Acetylcholinesterase (AChE) small molecule antagonists: enzyme-based qHTS assay (AID 1347397). Further: nearly all actives have a fitted effect of over 55% in size. Further: potency means the concentration at half of the fitted maximal effect. Conditions: Potency: AChE enzyme activity inhibition; outcome: AChE enzyme activity inhibition. The method in brief: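 Recombinant human AChE (50 mU/mL) preincubated with compound 30 min at room temperature; acetylthiocholine plus DTNB then added, and thiocholine formation read colorimetrically after 10 min at room temperature. DMSO served as vehicle control.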

The target is the same in assay [15]. Description: Acetylcholinesterase (AChE) small molecule antagonists: fluorescence cell-based qHTS assay (AID 1347398). Further: nearly all actives have a fitted effect of over 50% in size. Further: potency means the concentration at half of the fitted maximal effect. The conditions noted are these: Potency: AChE activity; outcome: AChE activity. Put shortly:
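SH-SY5Y cells (2000/well), attached overnight, incubated with compound 30 min at 37 C. Acetylthiocholine plus Thiolite Green then added for 40 min at room temperature. Thiocholine fluorescence (Ex/Em 490/520 nm) reports cellular AChE activity.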

Assay [16] shares this target. Briefly: Acetylcholinesterase (AChE) small molecule antagonists: enzyme-based qHTS assay with human liver microsomes (AID 1347399). Further: nearly all actives have a fitted effect of over 60% in size. Further: potency means the concentration at half of the fitted maximal effect. The conditions noted are these: Potency: qHTS inhibition; outcome: qHTS inhibition. Put shortly:
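Recombinant human AChE (50 mU/mL in the enzyme mix) and human liver microsomes (0.25 mg/mL final) were preincubated with compound and NADPH (0.25 mg/mL final) for 30 min at 37 C. Acetylthiocholine/DTNB was then added; thiocholine was read colorimetrically after 10 min at room temperature.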

Assay [17] can be described thus: qHTS assay to identify small molecule agonists of H2AX (AID 1224845; active means well fitted activation curve with a large enough effect in the signal ratio in the repeat runs, not every such curve was filed as active; the % refers to the signal ratio; further: potency means the concentration at half of the fitted maximal effect). Put shortly:
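Wild-type CHO-K1 cells, plated overnight, exposed 3hr at 37C to 15 concentrations (0.76% DMSO final). Lysed, then HTRF anti-pH2AX (S139) cryptate and anti-H2AX-d2 antibodies, 24 hr room temperature; 665/620 nm emission read.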

Assay [18] in a line: qHTS assay to identify small molecule antagonists of the retinoic acid receptor (RAR) signaling pathway (AID 1159552; active means well fitted curve in the direction sought with a large enough effect in the repeat runs; an effect the other way counts as inactive or inconclusive; further: nearly all actives have a fitted effect of over 50% in size; further: potency means the concentration at half of the fitted maximal effect). Put shortly: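 Cells of the C3RL4 line were seeded, incubated overnight, then dosed with compounds in DMSO followed immediately by retinol (1 uM final). Six hours later luciferase detection reagent went in; signal was measured after 30 min at RT.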
A short description of assay [19]: qHTS assay for small molecule agonists of the p53 signaling pathway (AID 651631). Further: nearly all actives have a fitted effect of over 15% in size. Put shortly: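 Read-out is beta-lactamase FRET fluorescence measured 2 h after substrate addition at room temperature, in HCT-116 cells with a p53 response element-driven reporter exposed to compounds for 16 h at 37 °C.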
Assay [20] has as its target Aryl hydrocarbon receptor (Homo sapiens) (UniProt P35869). Briefly: qHTS assay to identify small molecule that activate the aryl hydrocarbon receptor (AhR) signaling pathway (AID 743085; active means well fitted curve in the direction sought with a large enough effect in the repeat runs; an effect the other way counts as inactive or inconclusive). The method in brief:
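Cell line HG2L7.5c1 (human hepatoma, 20× DRE-luc). Plated, 5 h 37C, compound/DMSO added, 24 h 37C. CellTiter-Fluor 30 min 37C → fluorescence; then ONE-Glo 30 min RT → luminescence.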
On the % scale 0 is the no-effect control and ±100 the full control effect.

Sequence of Aromatase (Homo sapiens) (P11511 whole entry, looked up): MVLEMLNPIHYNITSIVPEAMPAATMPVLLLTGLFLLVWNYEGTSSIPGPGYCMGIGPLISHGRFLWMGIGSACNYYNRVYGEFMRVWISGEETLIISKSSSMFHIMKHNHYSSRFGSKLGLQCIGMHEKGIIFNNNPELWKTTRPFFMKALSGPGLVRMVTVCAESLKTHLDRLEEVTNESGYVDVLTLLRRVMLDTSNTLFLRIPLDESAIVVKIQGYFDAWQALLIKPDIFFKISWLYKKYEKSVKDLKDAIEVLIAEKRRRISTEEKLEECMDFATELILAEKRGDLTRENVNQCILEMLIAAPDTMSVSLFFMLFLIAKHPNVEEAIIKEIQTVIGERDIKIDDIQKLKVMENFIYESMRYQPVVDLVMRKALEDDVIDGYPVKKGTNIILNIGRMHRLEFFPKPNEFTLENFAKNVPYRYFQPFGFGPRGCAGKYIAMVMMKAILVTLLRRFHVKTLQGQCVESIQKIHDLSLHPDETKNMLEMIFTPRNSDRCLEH
Sequence of Acetylcholinesterase (Homo sapiens) (P22303 whole entry, looked up): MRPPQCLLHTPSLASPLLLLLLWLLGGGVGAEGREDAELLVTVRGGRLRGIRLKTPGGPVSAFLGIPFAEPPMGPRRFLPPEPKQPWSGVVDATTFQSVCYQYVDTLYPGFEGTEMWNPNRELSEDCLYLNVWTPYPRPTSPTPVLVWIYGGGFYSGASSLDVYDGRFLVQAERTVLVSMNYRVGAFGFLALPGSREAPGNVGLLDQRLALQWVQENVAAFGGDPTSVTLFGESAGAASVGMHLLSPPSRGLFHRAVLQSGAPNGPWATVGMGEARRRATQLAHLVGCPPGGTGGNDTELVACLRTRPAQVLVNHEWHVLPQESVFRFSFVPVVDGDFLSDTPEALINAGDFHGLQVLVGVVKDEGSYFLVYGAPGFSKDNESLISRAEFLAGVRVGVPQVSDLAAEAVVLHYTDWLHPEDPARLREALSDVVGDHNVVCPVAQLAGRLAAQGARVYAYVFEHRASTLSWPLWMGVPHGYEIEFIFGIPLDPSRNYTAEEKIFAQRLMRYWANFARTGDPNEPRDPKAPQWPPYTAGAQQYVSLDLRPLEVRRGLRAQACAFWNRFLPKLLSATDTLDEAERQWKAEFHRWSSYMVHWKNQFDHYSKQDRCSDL
Sequence of Aryl hydrocarbon receptor (Homo sapiens) (P35869 whole entry, looked up): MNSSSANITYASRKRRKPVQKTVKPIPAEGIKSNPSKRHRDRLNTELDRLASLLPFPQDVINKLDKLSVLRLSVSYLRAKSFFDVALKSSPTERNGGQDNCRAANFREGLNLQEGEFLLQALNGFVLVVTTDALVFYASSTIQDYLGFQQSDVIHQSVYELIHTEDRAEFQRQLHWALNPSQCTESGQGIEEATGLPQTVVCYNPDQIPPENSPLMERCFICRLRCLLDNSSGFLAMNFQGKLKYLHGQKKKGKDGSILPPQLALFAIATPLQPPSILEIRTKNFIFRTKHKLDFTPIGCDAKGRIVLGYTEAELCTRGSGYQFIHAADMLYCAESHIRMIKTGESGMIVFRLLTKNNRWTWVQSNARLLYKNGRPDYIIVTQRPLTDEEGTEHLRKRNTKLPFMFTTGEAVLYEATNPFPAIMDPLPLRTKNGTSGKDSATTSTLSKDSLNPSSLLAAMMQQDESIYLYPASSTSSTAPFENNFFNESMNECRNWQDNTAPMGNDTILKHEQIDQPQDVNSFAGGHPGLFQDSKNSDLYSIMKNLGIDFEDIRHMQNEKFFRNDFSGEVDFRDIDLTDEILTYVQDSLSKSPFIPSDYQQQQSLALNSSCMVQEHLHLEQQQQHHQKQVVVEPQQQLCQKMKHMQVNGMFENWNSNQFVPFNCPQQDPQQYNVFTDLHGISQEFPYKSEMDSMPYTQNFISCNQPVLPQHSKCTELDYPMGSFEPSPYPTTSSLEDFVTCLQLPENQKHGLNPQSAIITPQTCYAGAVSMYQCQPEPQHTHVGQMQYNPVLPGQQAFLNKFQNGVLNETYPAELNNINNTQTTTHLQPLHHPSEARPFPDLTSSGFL

As to `COc1cc(OC)c(OC)cc1C=O`, the Potency in [1] is 44.4 µM (active). Also, the Potency result in assay [2], in assay [3], in [4], in [5], in assay [6] and in assay [7] was “inactive” in each case. Also, the Potency result in assay [11], in assay [13], in assay [14], in assay [15] and in assay [16] was “inactive” throughout. Moreover, the activity change, positive = activation in assay [8] is -39.3%. Moreover, the compound was called inactive in assay [9], in [10] and in assay [12].
For the compound `CNC(=O)Oc1cc(C)c(SC)c(C)c1`, the Potency in [17] was 63.5 µM (active); in [13], 3.17 µM (active); in [14], 3.56 µM (active); in assay [15], 1.59 µM (active); in [16] it was 22.4 µM (active). Further, the result in assay [9], in [10] and in assay [12] was inactive. In addition, in assay [11], the Potency result was “inactive”.
For `CCC(C)=O`, the Potency result in assay [1], in [18], in [17], in assay [13], in assay [14] and in assay [15] was “inactive” throughout. In addition, the Potency entry in assay [16] is “inactive”. For the same compound, the activity change, positive = activation in assay [8] is -6.3%.
On to `CCCCC(CC)COC(=O)c1ccc(C(=O)OCC(CC)CCCC)cc1` (stereo not drawn), for which the Potency result in [19], in assay [1], in assay [20], in assay [18], in assay [17] and in assay [13] was “inactive” throughout. Moreover, the Potency result in assay [14], in assay [15] and in assay [16] was “inactive” each time. Further, the activity change, positive = activation in assay [8] was 0.923%.
`CCCCC(CC)COC(=O)CCCCC(=O)OCC(CC)CCCC` (stereo not drawn): the Potency result in [19], in assay [1], in assay [20], in assay [18], in [11] and in assay [13] was “inactive” in each case. In addition, the Potency result in assay [14], in [15] and in assay [16] was “inactive” throughout.
In the case of `Cc1ccc2nc3sc(=O)sc3nc2c1`, the activity, negative = inhibition is 10.1% [at 19 µM] in assay [18] and -0.0538% [at 23.6 µM] in [13]. The activation (H2AX phosphorylation) in [17] is -0.108% [at 31.6 µM]. Moreover, the activity change, negative = inhibition in assay [9] is -12.7% [at 19 µM]; in assay [14] it was 0% [at 23.6 µM]; in [15], 1.71% [at 23.8 µM]; in [16], -0.324% [at 23.6 µM]. Besides, the activity change in [10] is 2.66% [at 18.9 µM]. Besides, the caspase activation in assay [11] was 0.305% [at 19 µM]. For the same compound, in assay [12], the caspase-3/7 activation was -0.994% [at 19 µM].
Regarding `CO/C=C(/C(=O)OC)c1ccccc1Oc1cc(Oc2ccccc2C#N)ncn1`, the results for the Potency in assay [1], in assay [3] and in assay [5] were 41.1 µM (active), 4.86 µM (active) and 8.31 µM (active), respectively. The Potency result in [4], in [6], in [7], in assay [11], in assay [13] and in assay [14] was “inactive” each time. The Potency entry in assay [15] and in [16] was “inactive” throughout. In addition, in [8], the activity change, positive = activation was -64.5%. The result in assay [9], in assay [10] and in assay [12] was inactive.
In the case of `O=C1OC(=O)c2c(Cl)c(Cl)c(Cl)c(Cl)c21`, the Potency result in [19], in assay [1], in [20], in assay [18], in assay [11] and in assay [13] was “inactive” in each case. The Potency result in assay [14], in [15] and in assay [16] was “inactive” throughout. The activity change, positive = activation in assay [8] was -2.98%.
In the case of `N#Cc1cc([N+](=O)[O-])ccc1N`, the Potency result in [18], in [17], in assay [11], in assay [13], in [14] and in [15] was “inactive” throughout. Moreover, the Potency entry in assay [16] is “inactive”. Besides, in assay [8], the activity change, positive = activation was -2.3%. The call in assay [9], in [10] and in assay [12] was inactive.
In the case of `O=S(=O)(C(Cl)(Cl)Cl)C(Cl)(Cl)Cl`, the Potency in assay [18] was 9.69 µM (active). The activity change, positive = activation in assay [8] is -70.9%. For the same compound, the compound was classed as inactive in [9], in assay [10] and in assay [12]. The Potency entry in [11], in assay [13], in [14], in assay [15] and in [16] was “inactive” each time.
